VACV Venus inh: qHTS for Stage-Specific Inhibitors of Vaccinia Orthopoxvirus: Venus Reporter Primary qHTS; Vaccinia virus Venus reporter expression, fluorescence; Potency, µM (titrated, usually from 36.5 µM), hits mostly inhibitors; hit rate 0.46% among 330,000; AID 720580, 2013; calls by dose curve; tested in A549 cells; further: nearly all actives have a fitted effect of over 30% in size
LmPK inh: qHTS Assay for Inhibitors of Leishmania Mexicana Pyruvate Kinase (LmPK) | AID 1721, 2009 | hit rate 0.37% among 290,000 | Potency, µM (titrated, usually from 57.5 µM), actives largely listed as inhibitors | purified LmPK, Kinase-Glo ATP luminescence, 1 h
Target sequence (Q27686 whole entry, looked up): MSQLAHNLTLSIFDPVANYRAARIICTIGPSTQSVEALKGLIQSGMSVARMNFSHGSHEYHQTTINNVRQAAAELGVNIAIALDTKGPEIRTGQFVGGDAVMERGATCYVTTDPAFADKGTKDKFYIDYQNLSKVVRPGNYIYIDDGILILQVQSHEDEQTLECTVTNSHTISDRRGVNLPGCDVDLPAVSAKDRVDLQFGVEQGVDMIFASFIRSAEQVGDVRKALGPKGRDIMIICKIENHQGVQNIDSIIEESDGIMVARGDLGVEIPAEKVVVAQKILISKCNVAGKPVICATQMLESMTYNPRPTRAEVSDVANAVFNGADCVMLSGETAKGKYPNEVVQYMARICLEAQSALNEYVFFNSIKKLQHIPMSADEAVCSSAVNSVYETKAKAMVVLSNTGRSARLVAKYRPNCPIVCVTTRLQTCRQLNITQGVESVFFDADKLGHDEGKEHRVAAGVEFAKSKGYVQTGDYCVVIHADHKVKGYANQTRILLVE
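Purified LmPK (0.1 nM) converted ADP (0.1 mM) to ATP with PEP (0.5 mM) in imidazole buffer pH 7.2 with KCl and MgCl2, 1 h at room temperature. ATP was read by Kinase-Glo luminescence; data normalized to uninhibited and no-enzyme controls.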
HCMV inh: qHTS Assay for inhibitors of the human cytomegalovirus (HCMV). HFF cells, HCMV-luciferase reporter, 72 h; hits give low values. activity change, negative = inhibition, % at 57.5 µM. hit rate 4.5% among 410,000; in the data active means activity change below about -60%; inconclusive means no clear call, values can overlap the other calls; inactive means above about -39%
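Steps: HFFs plated, 16 h 37C; compounds added; HCMV-luciferase added to MOI 1 PFU/cell; 72 h 37C; OneGlo reagent, 5 min room temperature; luminescence read, normalized to controls.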
TbPYK inhibitor: qHTS of Trypanosoma Brucei Inhibitors; Potency, µM (highest dose often 76.8 µM), hits mostly inhibitors; hit rate 0.12% among 410,000; AID 624173, 2012; TbPYK enzyme, Kinase-Glo Plus ATP luminescence, 45 min; further: nearly all actives have a fitted effect of over 50% in size
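Screened from lowest to highest concentration, compounds were pinned into TbPYK/substrate mixtures, and ADP (130 uM final) was added. Plates sat at room temperature for 45 min prior to Kinase-Glo Plus detection by luminescence.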
Vaccinia mCherry: qHTS for Stage-Specific Inhibitors of Vaccinia Orthopoxvirus: mCherry Reporter Primary qHTS; Vaccinia virus mCherry reporter infection, fluorescence; Potency, µM (highest dose often 36.5 µM), hits mostly inhibitors; hit rate 0.63% among 310,000; calls by dose curve; tested in A549 cells; further: nearly all actives have a fitted effect of over 35% in size
A number is an active result; ! = not active in a repeat; [ ] = another dose, or the depositor's remark. Hits are enriched below; roughly 5% of the tested compounds scored in any of these assays. Unless noted, the call rests on the fitted dose curve; in most records, active means well fitted curve in the direction sought with a large enough effect; inconclusive means small, poorly fitted or top-dose-only effect, or another doubt; inactive means no such curve, though single readings can be large; an effect the other way counts as inactive or inconclusive.

What do the screens show for `O=c1cc(CSc2ccc(Cl)cc2)nc(-c2ccccc2)[nH]1`?
VACV Venus inh: inactive; LmPK inh: inactive; HCMV inh: inactive; TbPYK inhibitor: inactive; Vaccinia mCherry: inconclusive

What do the screens show for `COc1cccc(/C=N/NC(=O)c2ccc([N+](=O)[O-])cc2Cl)c1O`?
VACV Venus inh: inconclusive; LmPK inh: inactive; HCMV inh: inactive; TbPYK inhibitor: inactive; Vaccinia mCherry: 11µM

Results for CC1=C(C(N)=O)C(c2ccccc2[N+](=O)[O-])n2ncnc2N1 (stereo unspecified) ?
LmPK inh: inactive; HCMV inh: inactive; TbPYK inhibitor: inconclusive

How did COc1ccc(/C=C/c2c(-c3ccc(OC)cc3)sc3cc(OC)c(OC)cc23)cc1 do in these assays?
VACV Venus inh: inactive; HCMV inh: inactive; TbPYK inhibitor: inactive; Vaccinia mCherry: inactive

What do the screens show for `CC(C)(C)c1cc(CCC(=O)NCC2CCCO2)cc(C(C)(C)C)c1O` (stereo unspecified)?
VACV Venus inh: inactive; LmPK inh: inactive; HCMV inh: inactive; TbPYK inhibitor: inactive; Vaccinia mCherry: 4µM

What do the screens show for `C[C@H]1O[C@H](O[C@H]2[C@H](O)[C@@H](O)[C@@H](O)[C@H](O)[C@@H]2O)[C@@H](N)C[C@@H]1NC(=N)C(=O)O`?
VACV Venus inh: inactive; Vaccinia mCherry: inactive

What do the screens show for `CCS(=O)(=O)N1CCN=C1SCc1cccc(F)c1`?
LmPK inh: inactive; HCMV inh: -60.5; TbPYK inhibitor: inactive

What do the screens show for `C[C@]12c3[nH]c4ccccc4c3CCN1C(=O)C(CC(=O)NCc1ccco1)C[C@@H]2C(=O)N1CCOCC1` (stereo partly specified)?
VACV Venus inh: inactive; HCMV inh: inactive; TbPYK inhibitor: inactive; Vaccinia mCherry: inactive

Results for O=C(NC1CCCCCC1)C1CCN(c2nc3ccccc3o2)CC1 ?
LmPK inh: inactive; HCMV inh: -74.1; TbPYK inhibitor: inactive

Results for Cc1nc(CSc2ccccc2)cc(=O)[nH]1 ?
LmPK inh: inactive; HCMV inh: inactive; TbPYK inhibitor: inactive

How did CCN1CCN(Cc2ccc(NC(=O)c3cc(NC(=O)c4cncc(-c5ccc(C#N)cc5)c4)cc(OC)c3)cc2C(F)(F)F)CC1 do in these assays?
VACV Venus inh: inactive; LmPK inh: inactive; HCMV inh: -99; TbPYK inhibitor: inactive; Vaccinia mCherry: inconclusive

What do the screens show for `Cc1c(C(=O)Nc2ccccc2)sc2nc(-c3ccccc3)cn12`?
LmPK inh: inactive; HCMV inh: inactive; TbPYK inhibitor: inactive

Results for Nc1cccc(-c2c[nH]c3ncc(-c4cccnc4)cc23)c1 ?
VACV Venus inh: 10µM; TbPYK inhibitor: inactive; Vaccinia mCherry: inconclusive

Results for COc1ccc(/C=C/C(=O)c2ccc([N+](=O)[O-])o2)cc1OC ?
VACV Venus inh: inconclusive; HCMV inh: -104; TbPYK inhibitor: inactive; Vaccinia mCherry: inconclusive

What do the screens show for `Cn1c(SCC2CCCO2)nnc1-c1ccc([N+](=O)[O-])cc1` (stereo unspecified)?
LmPK inh: inactive; HCMV inh: inactive; TbPYK inhibitor: inactive

How did CC(C)(C)NC(=O)CSc1nc(Cc2ccccc2)nc2ccccc12 do in these assays?
LmPK inh: inactive; HCMV inh: -67; TbPYK inhibitor: inactive

What do the screens show for `O=C(Nc1cc(S(=O)(=O)N2CCCC2)ccc1OCC(F)(F)F)c1ccccc1F`?
VACV Venus inh: inconclusive; LmPK inh: inactive; HCMV inh: inactive; TbPYK inhibitor: inactive; Vaccinia mCherry: inactive

How did Cc1ccc(C(C(=O)NCc2ccccc2)N(Cc2cccs2)C(=O)c2ccc3c(c2)OCCO3)cc1 (stereo unspecified) do in these assays?
LmPK inh: inactive; HCMV inh: -69; TbPYK inhibitor: inactive

How did Cc1ccc(-c2cccc(=O)o2)cc1 do in these assays?
VACV Venus inh: inactive; HCMV inh: inactive; Vaccinia mCherry: inactive

Results for CCCCC(=O)N(C)c1c(CC)nc2c(OCC3CCCCC3)cccn12 ?
VACV Venus inh: inactive; HCMV inh: -64; TbPYK inhibitor: inactive; Vaccinia mCherry: inactive

How did C/C(=N/NC(=O)c1ccncc1)c1ccc(NC(=O)c2ccc(Cl)cc2Cl)cc1 do in these assays?
VACV Venus inh: inactive; LmPK inh: inactive; HCMV inh: inactive; TbPYK inhibitor: inactive; Vaccinia mCherry: inactive

How did S=c1[nH]nc(-c2ccc(Cl)cc2)n1/N=C/c1ccco1 do in these assays?
LmPK inh: inactive; HCMV inh: inactive; TbPYK inhibitor: 3.98µM

What do the screens show for `Oc1ccc(NCc2ccc(OCc3ccccc3)cc2)cc1`?
VACV Venus inh: inactive; LmPK inh: inactive; HCMV inh: -63!; TbPYK inhibitor: inconclusive; Vaccinia mCherry: inactive

Results for CN(C(=O)CCn1c(=S)oc2ccccc21)c1ccc(F)cc1 ?
VACV Venus inh: inactive; LmPK inh: inactive; HCMV inh: -89; TbPYK inhibitor: inactive; Vaccinia mCherry: inactive

How did O=C(COC(=O)c1cc(Br)ccc1O)c1ccc(F)cc1 do in these assays?
VACV Venus inh: inactive; HCMV inh: inactive; TbPYK inhibitor: inactive; Vaccinia mCherry: inactive

Results for COC(=O)CC1NCCc2cc(OC)c(OC)cc21 (stereo unspecified) ?
LmPK inh: inactive; HCMV inh: inactive; TbPYK inhibitor: inactive

Results for O=C(NCc1ccc(F)cc1)c1cc2cccc3c2n1CCS3 ?
VACV Venus inh: inactive; HCMV inh: -70; TbPYK inhibitor: inactive; Vaccinia mCherry: inactive

How did COc1cc(N=c2ssnc2Cl)c(OC)cc1Cl do in these assays?
VACV Venus inh: inconclusive; LmPK inh: inactive; HCMV inh: inactive; TbPYK inhibitor: 11µM; Vaccinia mCherry: inconclusive

How did Cc1ccccc1C(O)c1nnc(Nc2ccc(Oc3ccccc3)cc2)s1 (stereo unspecified) do in these assays?
HCMV inh: inactive

What do the screens show for `CCOc1cc2sc(N3CCC(C(=O)Nc4cc(C)cc(C)c4)CC3)nc2cc1Br`?
VACV Venus inh: inactive; HCMV inh: inactive; TbPYK inhibitor: inactive; Vaccinia mCherry: inactive

How did Cn1c(=O)c(=O)n(C)c2cc(N3CCOCC3)c(NS(=O)(=O)c3ccc(F)c(Cl)c3)cc21 do in these assays?
VACV Venus inh: inconclusive; LmPK inh: inactive; HCMV inh: inactive; TbPYK inhibitor: inactive; Vaccinia mCherry: 11.2µM

How did COc1ccc(C(C(=O)NC2CCCCC2)N(CC2CCCO2)C(=O)CCCC(=O)Nc2ccccn2)cc1 (stereo unspecified) do in these assays?
VACV Venus inh: inactive; LmPK inh: inactive; HCMV inh: inactive; TbPYK inhibitor: inactive; Vaccinia mCherry: inactive

How did O=C(c1ccccc1)N1N=C(c2ccccc2)CC1c1ccccc1O (stereo unspecified) do in these assays?
VACV Venus inh: inactive; LmPK inh: inactive; HCMV inh: -62; TbPYK inhibitor: inconclusive; Vaccinia mCherry: inactive
